# Bioassay records: PubChem BioAssay, The Scripps Research Institute Molecular Screening Center
# Shown are actives, neighbours in structure and some others; about 1.7% of the full set was active somewhere.
# LYPLA1 inh: LYPLA1 (human) inhibition in PME1 counter-screen; recombinant LYPLA1, FP-Rh probe fluorescence polarization; O75608; inhibition, % at 5.9 µM; actives 0.16% (n = 320,000); AID 2174;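 active means inhibition above the mean of all tested compounds plus 3 SD, set per campaign, cut at about 14% in these data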;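 further: inhibitors block serine hydrolase probe labeling of LYPLA1 so polarization falls; 0% = enzyme with DMSO and 100% = wells lacking LYPLA1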
# Target sequence (O75608 whole entry, looked up): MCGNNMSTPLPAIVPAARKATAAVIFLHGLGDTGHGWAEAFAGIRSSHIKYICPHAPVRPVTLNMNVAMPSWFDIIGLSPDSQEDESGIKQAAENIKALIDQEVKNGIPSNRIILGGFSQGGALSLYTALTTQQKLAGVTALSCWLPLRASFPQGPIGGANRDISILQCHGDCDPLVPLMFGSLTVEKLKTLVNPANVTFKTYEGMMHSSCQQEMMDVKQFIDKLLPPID
# PAD4 inh: inhibitors of human PAD4; actives 0.41% (n = 330,000); Q9UM07; inhibition, % at 6.36 µM; recombinant PAD4, RCA probe fluorescence polarization; AID 485272;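 active means percent inhibition above a cutoff equal to the mean of all tested compounds plus 3 SD, cut at about 15% in these data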;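 further: 0% = PAD4 with RCA probe and DMSO and 100% = probe without PAD4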
# LYPLA2 inh: counter-screen for PME1 inhibitors: inhibitors of human LYPLA2; O95372; recombinant LYPLA2, FP-Rh probe fluorescence polarization; inhibition, % at 5.9 µM; actives 0.38% (n = 320,000); AID 2177;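 active means inhibition above the screen-wide mean plus 3 SD, limit set per campaign, cut at about 26% in these data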;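 further: 0% = LYPLA2 with DMSO and 100% = wells lacking LYPLA2 enzyme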
# GSTO1 counter: GSTO1 inhibition, counter-screen for RBBP9 inhibitors; actives 1.1% (n = 300,000); inhibition, % at 5.96 µM; P78417; recombinant GSTO1, activity-based probe fluorescence polarization; AID 1974;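 active means inhibition above the campaign mean inhibition plus 3 SD, cut at about 35% in these data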;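 further: 0% = GSTO1-1 with DMSO and 100% = wells lacking GSTO1-1 enzyme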
# Target sequence (P78417 whole entry, looked up): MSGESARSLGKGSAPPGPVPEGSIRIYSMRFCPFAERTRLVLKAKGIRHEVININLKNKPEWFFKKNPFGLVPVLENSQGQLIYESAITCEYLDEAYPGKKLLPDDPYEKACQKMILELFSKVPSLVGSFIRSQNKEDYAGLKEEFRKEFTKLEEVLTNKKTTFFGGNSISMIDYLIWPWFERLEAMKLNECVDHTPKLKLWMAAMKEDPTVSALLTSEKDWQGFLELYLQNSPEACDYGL
# PME-1 inh: blocks human protein phosphatase methylesterase 1; Q9Y570; recombinant PME-1, FP-Rh probe fluorescence polarization; inhibition, % at 5.9 µM; actives 0.53% (n = 320,000); AID 2130;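 active means inhibition above the campaign mean of all compounds plus 3 SD, cut at about 26% in these data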;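 further: competitive labeling of PME-1 active site by serine hydrolase directed probe; 0% = PME-1 with DMSO and 100% = wells lacking PME-1 enzyme; inhibitors block probe labeling so polarization falls and inhibition rises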
# Fam108B counter: blocks mouse Fam108B hydrolase in RBBP9 counter-screen; recombinant Fam108B, FP-Rh probe fluorescence polarization; inhibition, % at 9.51 µM; actives 0.33% (n = 300,000);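 active means inhibition above the screen mean inhibition plus 3 SD, computed separately per campaign, cut at about 18% in these data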;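 further: inhibitors lower polarization as less probe binds the enzyme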
# * = called active by the depositor; · = not tested or not shown.
SMILES,LYPLA1 inh,PAD4 inh,LYPLA2 inh,GSTO1 counter,PME-1 inh,Fam108B counter
COc1ccc(COCC(O)CN2CCC(CN3C(=O)c4cccc5cccc(c45)C3=O)CC2)cc1OC (centres undefined),3,-4,5,-2,3,0
O=[N+]([O-])c1cc(S(=O)(=O)Nc2cccc(C(F)(F)F)c2)ccc1-n1nnc2ccccc21,-6,-2,-10,-43,33*,-4
COc1ccc(/C=N/NC(=O)c2cc3cc(OC)c(OC)cc3[nH]2)cc1,7,-1,4,-8,27*,5
O=C(Nc1nc2ccsc2c(=O)s1)c1ccc(Cl)cc1,0,6,-5,4,2,0
CCCCC1=CC2=CC(=O)C(C)(OC(=O)c3cccs3)C(=O)C2=CO1 (centres undefined),0,-2,0,21,0,1
CCn1c(/C=C/c2c[nH]c3ccccc23)nc2ccccc2c1=O,-3,0,-4,7,44*,3
CCc1nnc(NC(=O)c2sc3nc4c(cc3c2N)CCCCCC4)s1,1,-1,0,-14,29*,9
CC(=O)Nc1ccc(Nc2nc(C)c([N+](=O)[O-])c(Nc3ccccc3)n2)cc1,0,-2,11,-4,30*,12
CCc1nnc(NC(=O)CSc2nc3cccnc3n2Cc2ccccc2)s1,-1,0,-6,36*,1,-2
CCOC(=O)NNc1ccc2nonc2c1[N+](=O)[O-],-3,51*,3,89*,4,12
O=C1NC(Cc2ccccc2)c2nc3ccc(Cl)cc3c(=O)n2-c2ccccc21 (centres undefined),·,0,·,·,·,·
N#C/C(=C\c1ccc(-c2ccccc2[N+](=O)[O-])o1)C(=O)Nc1nc(-c2cccs2)cs1,-13,-9,12,19,29*,6
Cc1ccc(Nc2nnc(SC/C(O)=C(\C#N)c3nc4ccccc4[nH]3)s2)c(C)c1,-8,-7,-4,-3,64*,18
O=C(c1cccnc1)N1N=C(c2cccs2)CC1c1ccc(F)cc1 (centres undefined),-2,-2,2,-2,-3,0
CC1(C)C(C=C(Cl)Cl)C1C(=O)N1CCN(c2ccccc2)CC1 (centres undefined),-3,-2,-2,-1,-1,-3
COc1ccc(OC)c(/C=N/NC(=O)CCc2ccc(O)c(O)c2)c1,-2,3,-2,36*,-7,6
O=C(C(Cl)Cl)N1CCN(Cc2ccccc2)CC1,0,-4,2,35*,-6,-3
COc1cccc(/C=N/n2c(N)c(S(=O)(=O)c3cccs3)c3nc4ccccc4nc32)c1OC,2,-3,5,-3,-7,-10
Nc1c(C(=O)N2CCCCC2)sc2nc3c(cc12)CCCC3,-4,0,3,3,6,-1
O=C(O)c1ccccc1Nc1cccc(OCc2ccc3ccccc3n2)c1,-1,3,9,7,30*,5
C=CCOc1ccc(/C=N/NC(=O)c2cc3c(OC)cc(OC)cc3[nH]2)cc1,-22,1,-28,-25,41*,13
O=C(O)c1cc(-c2ccc(/C=c3\sc4nc5ccc(Br)cc5n4c3=O)o2)ccc1Cl,7,-3,3,41*,15,0
Cn1nnnc1SCC(=O)Nc1cc(S(=O)(=O)N2CCCC2)ccc1Cl,0,-3,0,6,1,0
Cc1c(N2C(=O)c3ccc4c5c(ccc(c35)C2=O)CC4)c(=O)n(-c2ccccc2)n1C,-3,1,1,36*,5,9
COc1ccc(Cc2nnc(NC(=O)Cc3cccs3)s2)cc1OC,-3,-6,-8,37*,2,16
SMILES,LYPLA1 inh,PAD4 inh,LYPLA2 inh,GSTO1 counter,PME-1 inh,Fam108B counter
O=C(NCC(c1cccs1)N1CCOCC1)c1ccccc1NS(=O)(=O)c1ccc(Cl)c([N+](=O)[O-])c1 (centres undefined),-2,-2,-11,50*,2,-2
Cc1cc(NC(=O)CCC(=O)N(CC(=O)NC2CCCC2)c2ccc(Cl)c(Cl)c2)no1,-6,5,-4,-3,-1,1
O=C(N/N=C/c1c[nH]c2ccccc12)c1sc2ccccc2c1Cl,-8,-1,0,-25,33*,14
O=C1c2ccccc2C(=O)N1CCc1csc(-c2cccc(F)c2)n1,-2,-5,7,2,10,1
C/C(=N\Nc1nc2ccccc2s1)c1ccc(Br)s1,-10,1,-12,-2,51*,-3
O=C(c1cccc(C(F)(F)F)c1)N1CCN(C2CCCCC2)CC1,2,2,-1,-3,-3,1
CC(C(=O)Nc1ccccc1)N(C)CCOc1ccc(Br)cc1 (centres undefined),1,3,4,14,-2,2
COc1ccccc1N=Nc1nc(-c2ccccc2)c(-c2ccccc2)[nH]1,-9,-1,-5,-51,9,5
CC(C)(C)c1ccc(NS(=O)(=O)c2ccc(N)cc2)cc1,-5,-3,0,36*,1,0
CCOC(=O)c1ccc(NC(=O)CC2Sc3ncnn3C2=O)cc1 (centres undefined),-2,-1,-6,0,0,1
COc1ccc(C2=NN(Cc3c(F)cccc3Cl)C(=O)CC2)cc1,1,1,1,-3,44*,1
CC(/C=C1\SC(=S)N(NC(=O)c2ccc(C)cc2)C1=O)=C\c1ccccc1,-14,-8,-36,-7,-31,-21
COC(=O)c1cc(C(=O)N2CCN(C(=O)c3ccco3)CC2)cc([N+](=O)[O-])c1,-1,2,8,9,4,-1
O=C(O)COn1c(-c2ccccc2)nc2ccc(Cl)cc21,1,-4,3,1,-1,2
Cc1ccc(S(=O)(=O)NCCSc2nnnn2-c2cc(C)ccc2C)cc1,-5,-5,-8,35*,8,4
Cc1ccc(S(=O)(=O)c2nnn3c2nc(N2CCOCC2)c2ccccc23)cc1C,-2,1,-5,-9,5,-1
Cc1oc2cc(O)ccc2c(=O)c1Oc1ccc2ccccc2c1,-2,2,1,37*,-6,0
O=C1CC2c3ccccc3C1C1C(=O)N(Cc3ccccc3)C(=O)C21 (centres undefined),0,2,3,-1,6,1
